25 molecules from PubChem BioAssay (NCATS) can be followed below.

Unmarked numbers belong to inactive results. The source made the active and inactive calls. How the calls were made is not given here. Where only a bound is given, the exact number is not on record here.
Potency means the concentration at half of the fitted maximal effect.

In the assay the test system is HIV-1 nucleocapsid protein NCp7 (binding to TG oligonucleotide). Put plainly: HIV Nucleocapsid (AID 346).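 Further: potency is for inhibitors that block NC binding and lower polarization.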 Particulars: HIV-1 NC / fluorescein-TGTGTGTG probe, fluorescence polarization. The essentials:
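HIV-1 NC (100 nM) binding to fluorescein-labelled ssDNA TG4xF (10 nM) in Hepes pH 7.5, 250mM NaCl, 1uM ZnCl2, TCEP and 2-mercaptoethanol; compounds pin-transferred, 1 hr room temperature, fluorescence polarization read on CCD imager.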
Background: In fluorescence polarisation assays a small probe gives low polarisation when free and higher when bound to something large.
As for `COc1ccc(-c2nc3cnc(N4CCOCC4)nc3n(Cc3cccs3)c2=O)cc1`, the Potency is greater than 20 µM. Turning to `COC(=O)N1CCC2(CCN(C(=O)Nc3cccc(F)c3)CC2)CC1`, the Potency is greater than 20 µM.

Turning to `O=c1c(-c2cc(F)cc(F)c2)nc2cncnc2n1-c1ccccc1`, the Potency is greater than 20 µM. Turning to `Cc1cccc(CNc2ccnc(-c3ccccc3Cl)n2)c1`, the Potency was greater than 20 µM. Consider `O=c1cnc2cnc(Nc3ccccc3)nc2n1C1CC1`, for which the Potency was greater than 20 µM. The same measure for `c1ccc(CNc2cc(-c3cccnc3)ncn2)cc1`: greater than 20 µM. On to `O=C(Nc1cccc(F)c1)N1CC2(CCN(C(=O)c3cc(C(F)(F)F)cc(C(F)(F)F)c3)CC2)C1`, for which the Potency is greater than 4 µM. To `COc1ccc(C(=O)N2CCC3(CCCN(Cc4nccs4)C3)CC2)cc1` belongs greater than 20 µM. As to `COc1ncc2nc(-c3cn(C)c4ccccc34)c(=O)n(C)c2n1`, the Potency is greater than 20 µM.

Turning to `CCNc1ncc2nc(-c3ccc(F)cc3)c(=O)n(C[C@H]3CCCO3)c2n1`, the Potency is greater than 20 µM.

Regarding `CNc1nc(-c2cccc(C#N)c2)nc2ccccc12`, the Potency was greater than 20 µM. To `COc1ccccc1-c1ccc2ncnc(N3CCNCC3)c2c1` belongs greater than 20 µM; to `O=C(c1ccco1)N1CCC2(CCN(Cc3ccncc3)CC2)CC1`, greater than 20 µM; to `COCCn1c(=O)c(-c2ccccc2)nc2cnc(Oc3ccccc3)nc21`, greater than 20 µM. As for `Cc1ccccc1-c1nc(NC2CC2)c2ccccc2n1`, the Potency was greater than 20 µM. Take `COCCn1c(=O)c(-c2ccc(OC)cc2)nc2cnc(Nc3cccc(OC)c3)nc21`: the Potency is 8.97 µM (active). Turning to `O=C(c1cnccn1)N1CCC2(CC1)CN(c1ccccn1)C2`, the Potency was greater than 20 µM. On to `COc1ccc(NC(=O)N2CCCC3(CCN(C(=O)c4cccc(F)c4)CC3)C2)cc1`, for which the Potency is greater than 20 µM. With `COc1ccc2[nH]cc(CCNc3ncnc4ccc(-c5cccc(C#N)c5)cc34)c2c1`, the Potency is greater than 20 µM. The same measure for `COCCn1c(=O)c(-c2ccc(Cl)cc2)nc2cnc(Oc3ccccc3)nc21`: greater than 20 µM.

Regarding `COC(=O)N1CCC[C@@]2(CCN(Cc3nccs3)C2)C1`, the Potency was greater than 20 µM. With `COc1ccc(NC(=O)N2CC[C@@]3(CCCN(C(C)=O)C3)C2)cc1`, the Potency is greater than 20 µM. Take `N#CCCn1c(=O)c(CCc2ccccc2)nc2cnc(Nc3ccccc3)nc21`: the Potency was greater than 4 µM.

As to `O=C(Nc1cccc(F)c1)N1CCC2(CC1)CCN(C(=O)c1cnccn1)CC2`, the Potency was greater than 20 µM. As for `COc1cccc(-c2cncnc2NCc2cccc(C)c2)c1`, the Potency was greater than 20 µM.
